# High-throughput results as filed in PubChem BioAssay.
# This is a sample that favours compounds with a hit; in the whole collection about 3.6% have one here.
# AmpC no deterg = inhibitors of E. coli AmpC beta-lactamase without detergent | P00811 | Potency, µM (titrated, usually from 57.1 µM), inactives show at the highest dose activity change, negative = inhibition, hits mostly inhibitors | AmpC nitrocefin hydrolysis, absorbance 480 nm, 0.0001% Triton | 330,000 compounds, 0.52% hits | AID 485341;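 further: plate controls were no compound for no effect and no enzyme for full effect; nearly all actives have a fitted effect of over 20% in size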
# Target sequence (P00811 whole entry, looked up): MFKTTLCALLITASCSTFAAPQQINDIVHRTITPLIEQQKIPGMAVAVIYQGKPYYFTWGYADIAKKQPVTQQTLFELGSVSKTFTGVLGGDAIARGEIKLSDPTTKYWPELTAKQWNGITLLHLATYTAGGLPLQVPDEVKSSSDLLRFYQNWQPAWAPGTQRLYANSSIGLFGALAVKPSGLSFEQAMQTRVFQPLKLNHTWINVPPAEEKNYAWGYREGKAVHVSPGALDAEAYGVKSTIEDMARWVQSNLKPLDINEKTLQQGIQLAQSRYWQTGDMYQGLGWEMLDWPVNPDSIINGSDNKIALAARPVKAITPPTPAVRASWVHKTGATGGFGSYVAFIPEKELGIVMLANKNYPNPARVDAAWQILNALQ
#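 20 mM phosphate pH 7.0 + 0.01% (detergent screen) or 0.0001% Triton X-100; 5.3 nM AmpC reagent; cpd preinc 15 min RT; nitrocefin (800 uM stock) to start; A480 q20 s × 4 min; Activity was normalised to no-enzyme and no-compound control wells.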
# Giardia FBPA inh-1 = Giardia lamblia aldolase inhibition. A8B2U2. 290,000 compounds, 0.71% hits. purified Giardia FBPA. Potency, µM (titrated, usually from 59.6 µM), for the others: at the highest dose activity, negative = inhibition, most hits filed as inhibitors. AID 2451; further: nearly all actives have a fitted effect of over 55% in size
#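 40 nM FBPA preincubated 10 min at RT with compound (up to 57.5 uM final), then substrate plus GAPDH/TPI/NAD/arsenate coupling and diaphorase/resazurin added. Fluorescence read after 20 min at RT, 525/598 nm.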
# Sm TGR block = blocks Schistosoma mansoni thioredoxin glutathione reductase; Q962Y6; purified TGR, DTNB reduction, TNB absorbance 405 nm; Potency, µM (series often up to 114 µM), inactives show top-dose activity change, negative = inhibition, actives largely listed as inhibitors; 360,000 compounds, 3% hits; AID 485364; further: nearly all actives have a fitted effect of over 60% in size
#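 Kinetic colorimetric format: TGR-catalysed, NADPH-driven DTNB reduction monitored via TNB absorbance. Enzyme dispensed at 20 nM; compound exposure 15 min at room temperature before reaction start.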
# AmpC inh detg = inhibitors of E. coli AmpC beta-lactamase with detergent; P00811; AmpC hydrolysis of nitrocefin, absorbance 480 nm, 0.01% Triton; Potency, µM (doses to about 114 µM), for inactives: at the highest dose activity change, negative = inhibition, usual class: inhibitors; 370,000 compounds, 0.041% hits; AID 485294;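 further: 0% = no-compound wells and -100% = no-enzyme wells; nearly all actives have a fitted effect of over 25% in size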
#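 AmpC (5.3 nM in the dispensed reagent) in 20 mM phosphate pH 7.0 with 0.01% (detergent screen) or 0.0001% Triton X-100 was preincubated with compounds for 15 min at room temperature. Nitrocefin was then added from an 800 uM solution, and hydrolysis was followed at 480 nm.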
# Giardia growth = blocks growth of Giardia lamblia trophozoites; shares compounds with Giardia FBPA inh-1; Giardia lamblia trophozoite growth inhibition; Potency, µM (titrated, usually from 57.5 µM), without a hit: at the highest dose activity change, negative = inhibition, most hits filed as inhibitors; 1,500 compounds, 5% hits; AID 2785;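 further: trophozoites exposed to compound for 48 h at 37 °C; nearly all actives have a fitted effect of over 70% in size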
# Mammal cell tox = mammalian cytotoxicity of Giardia aldolase inhibitor hits | 1,500 compounds, 4% hits | shares compounds with Giardia FBPA inh-1 | mammalian cell viability counter-screen, qHTS | Potency, µM (highest dose often 57.5 µM), for inactives: top-dose viability change, negative = toxicity, most hits filed as inhibitors | AID 2786;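 further: Chinese hamster ovary cells used as mammalian cytotoxicity surrogate; viability measured as cellular ATP by luminescence; compound exposure lasted 48 h before reading; nearly all actives have a fitted effect of over 60% in size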
# Giardia FBPA inh-2 = confirmation of Giardia fructose-bisphosphate aldolase inhibitors. shares compounds with Giardia FBPA inh-1. purified Giardia aldolase enzyme activity, qHTS. Potency, µM (series often up to 57.5 µM), for the others: top-dose activity change, negative = inhibition, actives largely listed as inhibitors. 1,500 compounds, 5% hits; further: nearly all actives have a fitted effect of over 45% in size
# Rabbit aldolase = blocks rabbit muscle aldolase in Giardia aldolase selectivity test | shares compounds with Giardia FBPA inh-1 | Rabbit muscle FBPA enzyme inhibition, selectivity counter-screen | Potency, µM (titrated, usually from 57.5 µM), inactives show at the highest dose activity, negative = inhibition, most hits filed as inhibitors | 1,500 compounds, 4% hits | AID 2794; further: nearly all actives have a fitted effect of over 60% in size
# Target sequence (P00883 whole entry, looked up): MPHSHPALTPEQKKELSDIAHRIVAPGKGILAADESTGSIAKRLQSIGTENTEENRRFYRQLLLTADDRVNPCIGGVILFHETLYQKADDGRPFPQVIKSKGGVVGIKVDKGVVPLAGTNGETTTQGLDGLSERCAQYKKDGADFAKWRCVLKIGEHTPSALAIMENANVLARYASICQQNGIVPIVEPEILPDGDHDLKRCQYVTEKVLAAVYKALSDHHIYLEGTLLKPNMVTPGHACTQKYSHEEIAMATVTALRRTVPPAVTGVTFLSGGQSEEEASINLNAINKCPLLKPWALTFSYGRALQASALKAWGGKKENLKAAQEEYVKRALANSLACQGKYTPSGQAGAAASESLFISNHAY
# GAPDH counter = GAPDH inhibition flagged for Giardia aldolase hits; shares compounds with Giardia FBPA inh-1; GAPDH coupling enzyme counterscreen, biochemical, qHTS; Potency, µM (series often up to 57.5 µM), inactives show top-dose activity change, negative = inhibition, most hits filed as inhibitors; 1,500 compounds, 6% hits; further: nearly all actives have a fitted effect of over 55% in size
# * marks the source's active call; other numbers are inactive results; ? = inconclusive; / = no result shown; [ ] = another dose, or the depositor's remark. The call rests on the fitted dose curve; in most records, active means well fitted curve in the direction sought with a large enough effect; inconclusive means small, poorly fitted or top-dose-only effect, or another doubt; inactive means no such curve, though single readings can be large; an effect the other way counts as inactive or inconclusive. Unless noted, on the % scale 0 is the no-effect control and ±100 the full control effect; potency means the concentration at half of the fitted maximal effect.
SMILES,AmpC no deterg,Giardia FBPA inh-1,Sm TGR block,AmpC inh detg,Giardia growth,Mammal cell tox,Giardia FBPA inh-2,Rabbit aldolase,GAPDH counter
C=CCn1c(SCC(=O)c2ccc(O)c(O)c2)nnc1-c1cccnc1,-33%,16µM*,?,1%,27%[10.4 µM],23%,-25%,-20%,-4%
O=C(NC(=S)N(CCO)Cc1ccccc1)c1cc(Br)ccc1Cl,-34%,16µM*,0%,1%,12%[10.4 µM],4%,10%,11%,17%
CCCc1cc(NC(=O)COC(=O)c2ccc(O)cc2O)n(-c2ccccc2)n1,-14%,/,/,/,/,/,/,/,/
COc1cc(OC)cc(C(=O)NNC(=S)NC(=O)c2cccnc2)c1,-5%,2µM*,-2%,-1%,16µM*,7%,13%,9%,14%
Cc1ccc2c(c1)c(CC(NC(=O)c1ccccc1Oc1ccccc1)C(=O)O)cn2C(=O)OCc1ccccc1 (stereo unspecified),/,18%,/,/,/,/,/,/,/
Cc1ccc(NC(=O)Cn2cc(C(=O)C3CCCCC3)c3ccccc32)c(C)c1,/,/,-7%,16%,/,/,/,/,/
Cn1cnc(Sc2ncnc3nc[nH]c23)c1[N+](=O)[O-],-10%,14µM*,?,-5%,?,10%,1%,-3%,4%
CCCCn1cnc2c(=S)nc(N)[nH]c21,-6%,7.1µM*,-5%,3%,-4%[38.3 µM],-11%,-9%,-14%,-7%
CCCc1c(O)nc(SC2CC(=O)N(c3cc(OC)ccc3OC)C2=O)[nH]c1=O (stereo unspecified),-20%,-24%,-4%,?,/,/,/,/,/
CCOc1ccc(N=Nc2c(C)[nH]n(-c3ccccc3)c2=O)cc1,-37%,7.9µM*,?,-17%,-5%,1%,1%,4%,8%
O=C(NC1CCCCCC1)C(=S)NC1CCCCC1,-1%,18µM*,/,4%,?,7%,-8%,1%,3%
Cc1cccc(-n2c(=O)c3c(c4cc(C)ccc4n3C)n(CC(=O)Nc3ccc(C)cc3C)c2=O)c1,/,/,26%,12%,/,/,/,/,/
Clc1ccc(-n2c(Cc3ccccc3)nnc2SCc2nc(-c3cccs3)no2)cc1,/,/,2%,19%,/,/,/,/,/
COc1ccc(C)cc1Nc1n[n+](-c2ccccc2)c(-c2ccc(NC(C)=O)cc2)s1,6%,22µM*,-25%,?,?,1%,4%,-5%,11%
O=C1CSC(=S)N1c1cccnc1,-15%,-16%,5%[11.4 µM],-9%,/,/,/,/,/
CCOc1ccccc1NC(=O)c1cnc(NS(=O)(=O)c2ccccc2)nc1,-16%,/,9%,-1%,/,/,/,/,/
CCc1ccccc1-n1c(C)nc2cc(C(=O)NCCc3ccc(Cl)cc3)ccc21,/,/,-5%,1%,/,/,/,/,/
O=C1C=C(O)c2cccc(O)c2C1=O,-47%,5.6µM*,?,-6%,3%[10.4 µM],19%,?,-21%,?
CCOc1ccc(CNc2ccc(N3CCCC3)cc2)cc1,-9%,0.5µM*,?,1%,-14%[38.3 µM],-11%,?,?,?
CNC(=O)CSc1nnc(-c2ccccn2)n1Cc1ccco1,1%,1%,1%,-3%,/,/,/,/,/
Cn1c(-c2ccc(F)cc2)cnc1NCc1ccccc1F,-12%,28µM*,?,?,-9%[10.4 µM],2%,1%,3%,11%
O=C(NCC1CCCN(Cc2ccccc2F)C1)c1cccc(C(F)(F)F)c1 (stereo unspecified),21%,2%,-3%,5%,/,/,/,/,/
Cc1csc(NC(=S)NC(=O)c2ccccc2)n1,-35%,7.9µM*,-10%,?,?,50µM*,-5%,-7%,-7%
CCN(CC)c1ccc(N)cc1S(=O)(=O)Nc1ccc(OC)cc1,-21%,-13%,2%,-10%,/,/,/,/,/
Cc1cccc(C)c1NC(=O)CSc1nnc(-c2ccco2)c(-c2ccco2)n1,-28%,7.9µM*,1.8µM*,-1%,0%[10.4 µM],15%,?,-23%,?
SMILES,AmpC no deterg,Giardia FBPA inh-1,Sm TGR block,AmpC inh detg,Giardia growth,Mammal cell tox,Giardia FBPA inh-2,Rabbit aldolase,GAPDH counter
O=C(C1CCN(Cc2ccccc2)CC1)N1CCCC1,-8%,-19%,4%,-1%,/,/,/,/,/
COc1cc2cc(C(c3nnnn3C3CCCC3)N3CCCCC3)c(=O)[nH]c2cc1OC (stereo unspecified),-15%,3%,-32%,8%,/,/,/,/,/
O=c1cc2oc3cc(O)c(O)cc3c(-c3ccccc3O)c-2cc1O,16µM*,16µM*,8.9µM*,1%,-20%,8%,?,-6%,10%
O=C(CSc1nccc(-c2cccs2)n1)Nc1cccc(Cl)c1Cl,-25%,-1%,3%,6%,/,/,/,/,/
O=C(C1CCC(Cn2c(=O)c3sccc3n(Cc3ccccc3)c2=O)CC1)N1CCCCC1 (stereo unspecified),/,/,0%,0%,/,/,/,/,/
COc1ccc(CCNC(=O)COC(=O)CSc2ccc([N+](=O)[O-])cc2)cc1OC,-11%,/,-8%,?,/,/,/,/,/
CCC1(C)Cc2c(C#N)c(N)sc(=S)c2CO1 (stereo unspecified),-18%,2.2µM*,?,-9%,6%[10.4 µM],-6%,-17%,-6%,-13%
Cc1onc(-c2ccccc2Cl)c1C(=O)N1CCN(S(=O)(=O)c2ccc(F)c(F)c2)CC1,104%,-7%,-3%,3%,/,/,/,/,/
C#CCn1c(/C=C/c2ccc(Cl)cc2)nc2ccccc21,/,/,-2%,28%,/,/,/,/,/
C=CCNC(=S)NS(=O)(=O)c1cccs1,-14%,5.6µM*,-5%,?,-13%[38.3 µM],10%,-14%,10%,-1%
CC(=O)N1CCc2c(sc3c2c(=O)n(-c2ccccc2)c(=O)n3CC(=O)NCC2CCCO2)C1 (stereo unspecified),-7%,10µM*,-5%,-7%,-4%[38.3 µM],-13%,-27%,-15%,-9%
CC1CCCC(C)N1C(=O)COC(=O)CCC1CCCC1 (stereo unspecified),3%,/,-30%,1%,/,/,/,/,/
COc1cc(/C=N/n2c(=S)[nH]nc(C)c2=O)cc([N+](=O)[O-])c1O,-22%,16µM*,?,1%,?,-4%,2%,-9%,4%
O=C(NN1C(=O)/C(=C/C=C/c2ccco2)SC1=S)c1ccncc1,-33%,7.1µM*,3.2µM*,?,-21%[38.3 µM],-15%,?,?,-27%
Cc1cccc(/C=N/NC(=O)Cn2nnnc2N)n1,-17%,18µM*,-14%,-7%,11%,-3%,3%,8%,10%
